SMILES strings stand for the structures. Out of some 330,000 compounds screened, about 10,000 (3%) were called active.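 Rule for the calls: active = inhibition of at least 50% at 8 µM in the primary screen; inactive = the rest.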 The list comes from a sample in which actives are over-represented; it also holds similar structures and randomly drawn compounds.

The target in this experiment is Protein Mdm4 (Homo sapiens) + E3 ubiquitin-protein ligase Mdm2 (Homo sapiens) (UniProt O15151+Q00987). Kind of experiment: disruptors of Mdm2/MdmX RING complex – cell-based, luminescence, split luciferase, SaOS-2, uHTS, primary screen (AID 485346). Particulars: SaOS-2 split-luciferase Mdm2/MdmX complementation, at 8 µM, active compounds read high.
Sequence of Protein Mdm4 (Homo sapiens) + E3 ubiquitin-protein ligase Mdm2 (Homo sapiens) (O15151 whole entry, looked up): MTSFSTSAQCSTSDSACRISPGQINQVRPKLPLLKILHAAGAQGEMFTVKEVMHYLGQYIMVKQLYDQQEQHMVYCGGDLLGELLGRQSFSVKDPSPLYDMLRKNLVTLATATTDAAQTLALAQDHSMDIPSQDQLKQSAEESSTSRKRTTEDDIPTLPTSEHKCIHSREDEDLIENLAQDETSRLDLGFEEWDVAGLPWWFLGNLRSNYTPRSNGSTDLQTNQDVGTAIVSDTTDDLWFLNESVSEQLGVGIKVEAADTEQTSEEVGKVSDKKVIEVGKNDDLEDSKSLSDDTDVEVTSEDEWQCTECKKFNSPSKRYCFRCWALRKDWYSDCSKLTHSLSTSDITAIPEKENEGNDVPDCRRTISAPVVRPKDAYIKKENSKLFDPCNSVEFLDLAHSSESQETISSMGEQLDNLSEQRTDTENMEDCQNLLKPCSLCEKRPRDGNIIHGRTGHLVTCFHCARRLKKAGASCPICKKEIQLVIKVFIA
Sequence of Protein Mdm4 (Homo sapiens) + E3 ubiquitin-protein ligase Mdm2 (Homo sapiens) (Q00987 whole entry, looked up): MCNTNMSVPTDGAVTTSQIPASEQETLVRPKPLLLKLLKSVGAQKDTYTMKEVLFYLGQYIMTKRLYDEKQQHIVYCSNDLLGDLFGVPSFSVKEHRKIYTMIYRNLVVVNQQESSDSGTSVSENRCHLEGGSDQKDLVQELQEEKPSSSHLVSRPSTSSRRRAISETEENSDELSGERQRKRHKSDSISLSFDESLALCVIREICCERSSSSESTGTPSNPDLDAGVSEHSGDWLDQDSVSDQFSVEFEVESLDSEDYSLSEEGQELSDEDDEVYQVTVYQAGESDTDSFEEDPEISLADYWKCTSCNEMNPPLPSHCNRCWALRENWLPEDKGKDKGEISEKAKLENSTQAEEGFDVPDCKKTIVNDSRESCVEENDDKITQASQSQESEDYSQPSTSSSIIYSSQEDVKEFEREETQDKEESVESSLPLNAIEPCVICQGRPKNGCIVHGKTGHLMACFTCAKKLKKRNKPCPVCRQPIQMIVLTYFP
By inhibition is commonly meant the drop in the measured response relative to a control, in per cent. Regarding `COc1ccc(C2CC(c3ccc([N+](=O)[O-])cc3)=NN2C(C)=O)cc1` (centres undefined), the inhibition is -14% (inactive).

Regarding `COCCn1c(C)cc(C(=O)COC(=O)CNC(=O)c2ccco2)c1C`, the inhibition is 3.33% (inactive).

As for `Cc1cc(C)nc(/N=C2\NC(=O)CC(C(=O)O)N2c2ccc(Cl)cc2Cl)n1` (centres undefined), the inhibition is 3.8% (inactive).

Consider `CC(C)Cc1nc(Nc2ccc(S(=O)(=O)N3CCCC3)cc2)c2nnn(Cc3ccccc3)c2n1`, for which the inhibition was 68.6% (active).

As for `O=C(Nc1nnc(-c2ccccc2)o1)c1cc(-c2cccs2)nc2ccccc12`, the inhibition was 51% (active).

For the compound `O=C(COC(=O)c1ccccn1)NNC(=O)c1ccc(Br)cc1`, the inhibition was 2.38% (inactive).

For `COc1ccc(CC(=O)N[C@@H]2c3cc(OC)c(OC)cc3C[C@H]2OCc2ccccc2)cc1`, the inhibition is 38.6% (inactive).

With `Cc1ccc(C(C)C)cc1OCC(=O)Nc1ccccc1N1CCCC1`, the inhibition is 28.7% (inactive).

`COc1ccc(C(=O)OCc2cc(=O)n3ccsc3n2)cc1F`: the inhibition is 2.88% (inactive).

Consider `CC(C)CCN1CCC(C)(NC(=O)c2ccccc2)C1=O` (centres undefined), for which the inhibition was -21.2% (inactive).

On to `NC(=O)c1ccc(Nc2ccc3nonc3c2[N+](=O)[O-])cc1`, for which the inhibition is 19.2% (inactive).

As to `O=C(Oc1c(-c2ccco2)oc2ccccc2c1=O)c1cccnc1`, the inhibition was 56.6% (active).

As to `Cc1ccccc1NC(=O)NCC1CCN(Cc2cccc(Cl)c2)CC1`, the inhibition was 8.22% (inactive).

In the case of `COc1ccc(CNC(=O)COC(=O)c2sccc2C)cc1OC`, the inhibition was 14.3% (inactive).

With `Cc1noc(C)c1CCC(=O)N1CCCC(CO)(Cc2ccccc2)C1` (centres undefined), the inhibition is -31.3% (inactive).

As for `COc1ccc(NC(=O)CN(C)C(=O)c2cc(-c3ccc(C)o3)nc3ccccc23)cc1`, the inhibition is 30.3% (inactive).

`C=CCC[C@@H](Cc1ccc(F)cc1)C(=O)O[C@H](CNC(=O)[C@H](CC=C)CC(=O)N(CCO)Cc1ccccc1)c1ccccc1`: the inhibition is 66.9% (active).

Consider `CN1CCN(C2Cc3ccc(Cl)cc3Sc3ccc(F)cc32)CC1` (centres undefined), for which the inhibition was 54.3% (active).

On to `CC1=C(C(=O)OC2CCCCC2)C(c2cccnc2)n2ncnc2N1` (centres undefined), for which the inhibition is 18.3% (inactive).

`CC1CCN(C(=O)c2ccc3c(c2)NC(=O)CN3)CC1`: the inhibition is 13% (inactive).

With `COc1ccc2c(c1)CCNC2Cc1ccc(OC)c(O)c1` (centres undefined), the inhibition is -20.9% (inactive).

For `Nc1cccc(CCc2nc3ccccc3[nH]2)c1`, the inhibition was -30.8% (inactive).

For the compound `COc1cc(NC(=O)c2cncc(-c3ccc(C#N)cc3)c2)cc(C(=O)Nc2cccc(C(F)(F)F)c2)c1`, the inhibition was 59.6% (active).

As for `CC(C)(C)NS(=O)(=O)CC12CCC(CC1=O)C2(C)C` (centres undefined), the inhibition was 8.21% (inactive).

Take `Cc1ccc(S(=O)(=O)N2CC(O)C[C@H]2C(=O)OCC(=O)Nc2ccc(N3CCOCC3)cc2)cc1C` (some centres undefined): the inhibition was 31.1% (inactive).

`CCN1CCN(c2ccc(S(=O)(=O)N3CCCCC3)cc2NC(=O)Cc2c(Cl)cccc2Cl)CC1`: the inhibition was 65.1% (active).

Regarding `CC(C)(C)n1nc(Cc2cccc3ccccc23)c(C#N)c1N`, the inhibition was -12% (inactive).

As to `O=C(COC(=O)/C(=C/c1cccs1)c1cccs1)NCc1ccccc1Cl`, the inhibition is -28% (inactive).

As for `C=CCC[C@@H](Cc1ccc(F)cc1)C(=O)OC[C@H](Cc1c[nH]c2ccccc12)NC(=O)[C@@H](CC=C)CC(=O)N(CCO)Cc1ccccc1`, the inhibition is 87.5% (active).

With `Cc1[nH]n(C(N)=S)c(=O)c1N=Nc1ccc(Cl)cc1Cl`, the inhibition was -31.8% (inactive).

Take `Cc1c(CNCCc2ccccc2)c(C(=O)O)c(C)n1-c1ccccc1`: the inhibition is 8.96% (inactive).

As to `Cc1ccc2c(Cl)c(C(=O)Nc3nn[nH]n3)sc2c1`, the inhibition was 16.7% (inactive).

In the case of `COc1ccc(Cl)cc1C(=O)NNC(=O)c1nc2nc(C)cc(C)n2n1`, the inhibition is 8.57% (inactive).

Consider `O=C(Nc1ccc2ccccc2c1)Nc1ccc2snnc2c1`, for which the inhibition is 88.1% (active).

As to `Cc1ccc(C(CC(=O)O)NC(=O)c2ccc(S(=O)(=O)N3CCCC3)cc2)cc1` (centres undefined), the inhibition is 23.9% (inactive).

`O=C(O)CN1C(=O)CC(Cc2ccccc2)C1=O` (centres undefined): the inhibition is 3.44% (inactive).

As to `CC1CCC(N2CC(=O)N(Cc3ccc4c(c3)OCO4)C(c3ccc(F)cc3)C2=O)CC1` (centres undefined), the inhibition is -7.03% (inactive).

In the case of `Brc1ccc(CN2CC[C@H]3C=CCc4cccc(c43)C2)cc1`, the inhibition is 3.41% (inactive).

On to `COc1cccc(CNc2nc(C(F)(F)F)nc3ccccc23)c1`, for which the inhibition was 31.6% (inactive).

With `O=C(CCN1C(=O)/C(=C/c2cccs2)SC1=S)NNC(=O)c1cccc(O)c1`, the inhibition was -31.2% (inactive).

With `COc1cc(OC)c(C(=O)NNC(=O)c2ccccc2-n2cccc2)cc1OC`, the inhibition was 12.8% (inactive).

`CCN(CC)CCN(C(=O)c1ccc(S(=O)(=O)N2CCOCC2)cc1)c1nc2cc3c(cc2s1)OCCO3`: the inhibition was 4.55% (inactive).

In the case of `Cc1ccc(C(=O)O)cc1S(=O)(=O)NCC1CCCO1` (centres undefined), the inhibition is -63.3% (inactive).

For `O=C(O)CN(Cc1ccco1)S(=O)(=O)c1ccc(F)cc1`, the inhibition was -22% (inactive).

On to `CCNC(=O)c1c(O)c2cccc3c2n(c1=O)CC3`, for which the inhibition was 80.5% (active).

Turning to `Cc1ccc(C)c(NC(=O)CN(C)C(=O)c2ccc3ncsc3c2)c1`, the inhibition is 10.9% (inactive).

For `CN(C(=O)CCN1C(=O)/C(=C/c2ccccc2F)SC1=S)C1CCS(=O)(=O)C1` (centres undefined), the inhibition is 24.9% (inactive).

`COc1ccccc1C(=O)NC(=S)NC12CC3CC(CC(C3)C1)C2`: the inhibition was 63.6% (active).

For `O=C(NNc1cc(Cl)ccc1Cl)c1cccnc1Cl`, the inhibition is 9.63% (inactive).

In the case of `O=C(CCNC(=O)c1ccccc1)Nc1nc2ccccc2s1`, the inhibition was -16.2% (inactive).

Regarding `CC(=O)c1ccc(S(=O)(=O)N2CCN(C(=O)/C=C/c3ccc4ccccc4n3)CC2)cc1`, the inhibition is 79.9% (active).

Consider `Cc1ccc(-c2ccc(=O)n(Cc3ccc(F)cc3Cl)n2)cc1`, for which the inhibition was -15.3% (inactive).

Regarding `COc1cc(OC)cc(C(=O)NC(=S)N2CCN(c3ccc(C(F)(F)F)cc3[N+](=O)[O-])CC2)c1`, the inhibition was 17.3% (inactive).

With `CCCn1c2ccccc2c2cnn(CC(=O)NCCCN3CCCCC3CC)c(=O)c21` (centres undefined), the inhibition is 24% (inactive).
